Assay results: PubChem BioAssay (NCI)
Compounds without any hit were thinned out: in the full panel of roughly 83,000, 20% have a hit.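 Cell lines were cultured in 96-well plates, exposed to a single compound concentration, and assessed for percent growth 48 hours later.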 Calls of active or inactive are those of the source. How the source made its calls: active means growth percent below 10; inactive means the rest.

tested on: TK-10 renal; experiment: NCI-60 one-dose screen, 48 h (100 = growth as untreated, 0 = no growth, -100 = all killed); details: 10 µM unless noted

SMILES | growth
CC(C)(C)N1CCC1CN (stereo not drawn) | 106% (inactive)
C=C1C(=O)O[C@H]2[C@H]1CC/C(COC(=O)c1cc3cc(OC)ccc3[nH]1)=C\CC[C@@]1(C)O[C@@H]21 | -97% (active)
CC[C@]1(O)C[C@@H]2CN(CCc3c([nH]c4ccccc34)[C@@](C(=O)OC)(c3cc4c(cc3OC)N(C)[C@H]3[C@@](O)(C(N)=O)[C@H](O)[C@]5(CC)[C@@H]6C[C@@H]6CN6CC[C@]43[C@@H]65)C2)C1 | 53.5% (inactive)
Cc1nn(-c2ccc(F)cc2)c2ncnc(Nc3ccc(NC(=O)Nc4ccc(Cl)c(C(F)(F)F)c4)cc3)c12 | 26.5% (inactive)
O=C(N/N=C/c1ccccc1O)c1ccccc1Nc1ccnc(C(F)(F)F)c1 | 34.3% (inactive)
CC(=O)O[C@H]1[C@@H]2OC(=O)C(CSc3ccccc3)[C@@H]2C[C@H]2O[C@]2(C)CC/C=C(\C)CCC[C@@H]1C (stereo partly drawn) | -5.98% (active)
C#CCOc1ccc2ncnc(N3CCC(NC(=O)CCl)CC3)c2c1 | 69% [8.25 µM] (inactive)
CCC(=O)c1ccc(Cl)s1 | 103% (inactive)
O=C1CC[C@H](c2ccc(O)c3c2C(=O)[C@@H]2O[C@@H]2C3=O)c2cccc(O)c21 | 3.89% (active)
COc1ccc(S(=O)(=O)N2CC3(COC3)C2)cc1NC(=O)c1[nH]c(C)c2c1CCCCC2=O | 17.5% (inactive)
O=C1/C(=C/c2ccc3c(c2)OCO3)SC(=S)N1CCc1ccc(O)cc1 | 81.3% (inactive)
Oc1ccccc1-c1nnc(CNc2ccc(Cl)cc2)o1 | 44.7% (inactive)
Cc1ccc(OC(=O)c2ccc(Cl)cc2)cc1 | 98.2% (inactive)
